OTUD3 inh = inhibitors of human OTUD3 deubiquitinase | OTU domain-containing protein 3 (Homo sapiens), Q5T2D3 | purified OTUD3, Ub-rhodamine fluorescence, 2 h | inhibition, % at 25 µM | hit rate 0.7% among 47,000 | AID 1645858, 2021
USP30 block = inhibitors of human USP30 deubiquitinase. purified USP30, Ub-rhodamine cleavage fluorescence. inhibition, % at 25 µM. Ubiquitin carboxyl-terminal hydrolase 30 (Homo sapiens), Q70CQ3. hit rate 5.3% among 47,000
Target sequence (Q70CQ3 whole entry, looked up): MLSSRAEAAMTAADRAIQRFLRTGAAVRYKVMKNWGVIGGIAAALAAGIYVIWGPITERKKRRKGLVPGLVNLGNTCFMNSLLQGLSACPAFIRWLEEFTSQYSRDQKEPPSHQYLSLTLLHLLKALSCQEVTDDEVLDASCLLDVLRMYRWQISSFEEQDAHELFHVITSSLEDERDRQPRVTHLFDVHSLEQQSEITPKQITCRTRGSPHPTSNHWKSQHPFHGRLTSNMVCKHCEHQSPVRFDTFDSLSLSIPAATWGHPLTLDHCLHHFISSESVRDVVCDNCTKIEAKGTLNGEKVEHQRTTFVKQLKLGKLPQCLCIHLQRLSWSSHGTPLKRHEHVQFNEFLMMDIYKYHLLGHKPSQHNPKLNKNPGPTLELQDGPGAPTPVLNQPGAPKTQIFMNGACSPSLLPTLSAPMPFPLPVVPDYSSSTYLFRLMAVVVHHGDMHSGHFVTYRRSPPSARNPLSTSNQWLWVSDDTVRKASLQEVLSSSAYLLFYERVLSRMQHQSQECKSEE
USP17 inh = inhibitors of human USP17 deubiquitinase | Ubiquitin carboxyl-terminal hydrolase 17-like protein 5 (Homo sapiens), A8MUK1 | purified USP17, Ub-rhodamine cleavage fluorescence, 3 h | AID 1645855, 2021 | hit rate 6.5% among 47,000 | inhibition, % at 50 µM
USP8 inh = inhibitors of human USP8 deubiquitinase; Ubiquitin carboxyl-terminal hydrolase 8 (Homo sapiens), P40818; purified USP8, Ub-rhodamine cleavage fluorescence, 30 min; inhibition, % at 20 µM; hit rate 4.2% among 47,000
USP10 block = inhibitors of human USP10 deubiquitinase; AID 1645856, 2021; purified USP10, Ub-rhodamine fluorescence, 60 min; inhibition, % at 20 µM; hit rate 1.1% among 47,000; Ubiquitin carboxyl-terminal hydrolase 10 (Homo sapiens), Q14694
USP28 block = inhibitors of human USP28 deubiquitinase | Ubiquitin carboxyl-terminal hydrolase 28 (Homo sapiens), Q96RU2 | AID 1645857, 2021 | hit rate 3% among 47,000 | purified USP28, Ub-rhodamine cleavage fluorescence, 30 min | inhibition, % at 25 µM
A number is an active result. In the library only some 13% were active in any assay of this set; here they are far more common. Rule as the data show it: active = inhibition above about 30%; inactive = the rest.

For O=C(COc1ccc(Cl)cc1)Nc1ccc2c(c1)CCC(=O)N2Cc1ccccc1 the results were OTUD3 inh inactive, USP30 block inactive, USP17 inh inactive, USP8 inh inactive, USP10 block inactive and USP28 block inactive.
`Cc1cc(C)c2nc(N3CCCC(C(=O)NCc4cccc(F)c4)C3)sc2c1` (centres undefined) gave OTUD3 inh inactive, USP30 block 37, USP17 inh inactive, USP8 inh inactive, USP10 block inactive and USP28 block inactive.
Screening COc1ccc(NC(=O)Cn2cc(C(=O)c3ccc(F)cc3)c(=O)c3cc(C)ccc32)cc1OC returned OTUD3 inh inactive, USP30 block inactive, USP17 inh inactive, USP8 inh 55, USP10 block inactive and USP28 block inactive.
Screening COc1cccc(OC)c1C(=O)Nc1cccc(-c2ccc(N3CCN(C)CC3)nn2)c1 returned OTUD3 inh inactive, USP30 block inactive, USP17 inh 41, USP8 inh inactive, USP10 block inactive and USP28 block inactive.
Screening COc1ccc(-n2c(=O)c(CCC(=O)O)nc3ccccc32)cc1 returned OTUD3 inh inactive, USP30 block inactive, USP17 inh 50, USP8 inh inactive, USP10 block inactive and USP28 block inactive.
`CN(C(=O)c1noc2c1CCc1sccc1-2)c1ccccc1F` gave OTUD3 inh inactive, USP30 block inactive, USP17 inh inactive, USP8 inh inactive, USP10 block inactive and USP28 block inactive.
For COc1cccc(CC(=O)N2CCC3(CC2)NC(=O)[C@H]2CN(Cc4cccnc4)C[C@H]23)c1 the results were OTUD3 inh inactive, USP30 block inactive, USP17 inh inactive, USP8 inh inactive, USP10 block inactive and USP28 block inactive.
CN(Cc1ccc2c(c1)OCO2)C(=O)c1nc(-c2ccccc2)n(-c2ccccc2)n1 was read as OTUD3 inh inactive, USP30 block inactive, USP17 inh inactive, USP8 inh inactive, USP10 block inactive and USP28 block inactive.
COc1cc(OC)c(NC(=O)CCN(c2ccccc2)S(=O)(=O)c2ccc(C)cc2)cc1Cl was read as OTUD3 inh inactive, USP30 block inactive, USP17 inh inactive, USP8 inh inactive, USP10 block inactive and USP28 block inactive.
N#C/C(=C\c1cn(CCC(N)=O)c2ccccc12)c1nc2ccccc2[nH]1 was read as OTUD3 inh inactive, USP30 block inactive, USP17 inh 40, USP8 inh inactive, USP10 block inactive and USP28 block inactive.
For CC(C)C(=O)N1CCC2(CC1)OC(C(=O)Nc1ccncc1)Cn1ccnc12 (centres undefined) the results were OTUD3 inh inactive, USP30 block inactive, USP17 inh inactive, USP8 inh inactive, USP10 block inactive and USP28 block inactive.
`O=C(NC1CC1)c1ccc2onc(-c3csc(-c4cccnc4)n3)c2c1` gave OTUD3 inh inactive, USP30 block inactive, USP17 inh inactive, USP8 inh inactive, USP10 block inactive and USP28 block inactive.
`O=C(NCc1ccccn1)C1CCc2nc(N3CCCCC3)ncc2C1` (centres undefined) gave OTUD3 inh inactive, USP30 block inactive, USP17 inh inactive, USP8 inh inactive, USP10 block inactive and USP28 block inactive.
For O=C(Nc1ccc2c(c1)OCCO2)C1CCN(C(=O)c2ccccc2)CC1 the results were OTUD3 inh inactive, USP30 block inactive, USP17 inh inactive, USP8 inh inactive, USP10 block inactive and USP28 block 76.
For Cc1ccc(-n2ncc3c2ncn2c(C)nnc32)cc1C the results were OTUD3 inh inactive, USP30 block 45, USP17 inh inactive, USP8 inh inactive, USP10 block inactive and USP28 block inactive.
`O=C(Nc1ccc2nc3n(c(=O)c2c1)CCCC3)c1ccc2c(c1)OCO2` gave OTUD3 inh inactive, USP30 block inactive, USP17 inh inactive, USP8 inh inactive, USP10 block inactive and USP28 block inactive.
`Cc1ccc(NCc2cc3c(C(C)(C)C)nn(-c4ccc(Cl)cc4)c3[nH]c2=O)cc1` gave OTUD3 inh inactive, USP30 block inactive, USP17 inh 62.5, USP8 inh 83.5, USP10 block inactive and USP28 block inactive.
For O=C1C(NS(=O)(=O)Cc2ccc(Cl)cc2)CCN1c1ccccc1 (centres undefined) the results were OTUD3 inh inactive, USP30 block inactive, USP17 inh inactive, USP8 inh 31, USP10 block inactive and USP28 block inactive.
Screening Cc1c(C(=O)NCC2CCCCC2)nnn1-c1cccc2c1CCN(CCO)C2 returned OTUD3 inh inactive, USP30 block inactive, USP17 inh inactive, USP8 inh inactive, USP10 block inactive and USP28 block inactive.
O=c1[nH]c(=O)c2cccc(O)c2o1 was read as OTUD3 inh inactive, USP30 block inactive, USP17 inh inactive, USP8 inh inactive, USP10 block inactive and USP28 block inactive.
COc1cc(C(=O)Nc2cccc(CCc3nc4ccc(C)cc4[nH]3)c2)cc(OC)c1OC was read as OTUD3 inh inactive, USP30 block inactive, USP17 inh inactive, USP8 inh inactive, USP10 block inactive and USP28 block inactive.
Screening O=C(NCc1noc(-c2cccc(Cl)c2)n1)c1coc(C2CC2)n1 returned OTUD3 inh inactive, USP30 block inactive, USP17 inh inactive, USP8 inh inactive, USP10 block inactive and USP28 block inactive.
Screening Fc1ccccc1N1CCN(c2ncc3c(n2)CCN(Cc2ccccn2)C3)CC1 returned OTUD3 inh inactive, USP30 block inactive, USP17 inh 51, USP8 inh inactive, USP10 block inactive and USP28 block inactive.
`CCN1CCN(C(=O)c2ccc3c(c2)NC(=O)C2CCCCN32)CC1` (centres undefined) gave OTUD3 inh inactive, USP30 block inactive, USP17 inh inactive, USP8 inh inactive, USP10 block inactive and USP28 block inactive.
O=C(CN1CCCN(Cc2ccccc2)S1(=O)=O)Nc1ccc(F)cc1 was read as OTUD3 inh inactive, USP30 block 33, USP17 inh inactive, USP8 inh inactive, USP10 block inactive and USP28 block inactive.
`C(=C\c1nc(-c2cccc(-c3ccn[nH]3)c2)no1)/c1ccco1` gave OTUD3 inh inactive, USP30 block inactive, USP17 inh inactive, USP8 inh 35, USP10 block inactive and USP28 block inactive.
`Cc1nnc(-c2ccc3ccn(CC(=O)N4CCCc5ccccc54)c3c2)o1` gave OTUD3 inh inactive, USP17 inh 86, USP8 inh 91 and USP10 block 85.
CSc1cccc(NC(=O)CCc2nc3c(C)nn(-c4ccccc4)c3n(C)c2=O)c1 was read as OTUD3 inh inactive, USP30 block inactive, USP17 inh 42.7, USP8 inh inactive, USP10 block inactive and USP28 block inactive.

Assay outcomes from PubChem BioAssay.
